Compound activity (PubChem)
Only some compounds are listed: those with a hit (about 4% of all), similar ones and a draw of the others.
tim10-1 inh – growth inhibitors of tim10-1 mutant yeast; 330,000 compounds, 2.2% hits; S. cerevisiae tim10-1 ts strain growth, BacTiter-Glo, 24 h; inhibition, % at 20 µM; AID 463190;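 active = inhibition of at least 40%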;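 also: mutant grown at 25 °C; 0% = DMSO wells with yeast and 100% = wells holding no yeast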
TIM10 inh – TIM10 yeast growth inhibition. S. cerevisiae TIM10 strain growth, BacTiter-Glo luminescence, 24 h. AID 463195. inhibition, % at 10 µM. 330,000 compounds, 1.4% hits;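 active = inhibition of 40% or more at the single tested concentration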;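 also: wild-type TIM10 isogenic control strain grown at permissive 25 °C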
tim23-1 inh – inhibits growth of tim23-1 mutant yeast | AID 463212 | inhibition, % at 20 µM | S. cerevisiae tim23-1 growth, BacTiter-Glo luminescence, 24 h | 330,000 compounds, 1.3% hits;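 active = growth inhibition of the mutant yeast at or above 50%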;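 also: temperature-sensitive mutant grown at 25 °C; plate controls were DMSO-treated mutant yeast for no effect and medium wells lacking yeast for full effect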
NALP3 yeast inh – inhibitors of NALP3 inflammasome in yeast; Yeast reconstituted NLRP3/ASC/caspase-1, beta-gal luminescence, 24 h; inhibition, % at 10 µM; 330,000 compounds, 0.39% hits;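 active = inhibition of 50% or more; inactive = inhibition below 50%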;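 also: plate controls were induced DMSO wells for no effect and uninduced yeast grown without galactose for full effect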
NALP1 inh – NALP1 inhibition. AID 2071. inhibition, % at 10 µM. S. cerevisiae NALP1/ASC/caspase-1 growth, X-gal OD620, 72 h. 280,000 compounds, 0.61% hits; in the data active = inhibition mostly above about 24%, no sharp cut-off; inactive = mostly below about 32%
tim10-1 conf – confirmation of tim10-1 mutant yeast growth inhibitors. shares compounds with tim10-1 inh. S. cerevisiae tim10-1 ts strain growth, BacTiter-Glo, 24 h. inhibition, % at 20 µM. 7,400 compounds, 56% hits;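 active = inhibition of yeast growth at or above a set limit in either of two repeat tests at 20 µM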;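 also: tim10-1 mutant grown at permissive 25 °C to find synthetic lethal compounds; 0% = DMSO yeast wells and 100% = medium wells without yeast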
TIM10 conf – TIM10 yeast growth inhibition, confirmed | shares compounds with TIM10 inh | S. cerevisiae tim10 strain growth, BacTiter-Glo luminescence, 24 h | inhibition, % at 10 µM | 4,600 compounds, 63% hits;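 active = inhibition of yeast growth at or above a set limit in either of two replicates at 10 µM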;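 also: this counterscreen used the strain with wild-type TIM10; 0% = yeast with DMSO and 100% = medium wells lacking yeast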
The depositor's hits bear a star; ! = not active in a repeat.

Screening Cc1ccc(C(c2nnnn2CCc2ccccc2)N2CCC(C)CC2)cc1 (stereo not given) returned tim10-1 inh 44.9*, TIM10 inh 46.9*, tim23-1 inh 44.3, NALP3 yeast inh 9.3, NALP1 inh -38.2, tim10-1 conf 35.9* and TIM10 conf -4.2.
Oc1ccccc1CNc1cnc2ccccc2c1 was read as tim10-1 inh 13.0, TIM10 inh 8.9, tim23-1 inh 10.4, NALP3 yeast inh -5.8 and NALP1 inh 1.3.
For C=C[C@]1(C)C[C@@H](OC(=O)CSCCN(CC)CC)[C@]2(C)C(C)CC[C@]3(CCC(=O)[C@H]32)[C@@H](C)[C@@H]1O (stereo not given in full) the results were tim10-1 inh 45.8*, TIM10 inh 42.1*!, tim23-1 inh 33.7, NALP3 yeast inh 18.6, tim10-1 conf 40.2*! and TIM10 conf 37.7*.
C=CCn1c(O)c(N=NC(=S)Nc2ccccc2C)c2cc(S(=O)(=O)N3CCOCC3)ccc21 was read as tim10-1 inh 19.3, TIM10 inh 16.7, tim23-1 inh 21.7, NALP3 yeast inh 1.0 and NALP1 inh 6.3.
Screening COc1ccc(CCNC(=O)C(=O)NCC2OCCN2C(=O)c2ccc(Cl)cc2)cc1OC (stereo not given) returned tim10-1 inh -8.8, TIM10 inh -0.6, tim23-1 inh 3.6, NALP3 yeast inh 11.7 and NALP1 inh 5.0.
For N#Cc1nc(COc2ccccc2)oc1N1CCN(Cc2ccccc2)CC1 the results were tim10-1 inh 29.7, TIM10 inh 19.9, tim23-1 inh 33.5, NALP3 yeast inh 1.0 and NALP1 inh 12.2.
For CCOC(=O)C1=C(C)Nc2nc(=S)[nH]n2C1c1ccc(Cl)cc1 (stereo not given) the results were tim10-1 inh 54.7*, TIM10 inh 48.5*, tim23-1 inh 44.3, NALP3 yeast inh 36.1, NALP1 inh -10.4, tim10-1 conf 44.2* and TIM10 conf 1.1.
CCOc1ccc(N2C(=O)CC(N)C2=O)cc1 (stereo not given) was read as tim10-1 inh 72.5*, TIM10 inh 71.7*, tim23-1 inh 40.3, NALP3 yeast inh 29.6, NALP1 inh 94.3*, tim10-1 conf 68.8* and TIM10 conf 70.3*.
For COCCNC(=O)/C(C#N)=C/c1ccc(OC(=O)c2cccs2)c(OC)c1 the results were NALP1 inh -34.3.
For Cc1ccc(C(=O)n2nc(C#N)c(C#N)c2N)cc1 the results were tim10-1 inh -17.3, TIM10 inh 6.6, tim23-1 inh 7.8 and NALP3 yeast inh 16.8.
Cc1cc(NS(=O)(=O)c2ccc(C3CCCCC3)cc2)no1 was read as tim10-1 inh 41.2*, TIM10 inh 12.9, tim23-1 inh 35.0, NALP3 yeast inh 22.0, NALP1 inh 6.9 and tim10-1 conf 19.8.
For Cn1cnc(S(=O)(=O)N2CCN(c3cccc(Cl)c3)CC2)c1 the results were tim10-1 inh -18.8, TIM10 inh -7.3, tim23-1 inh -10.5, NALP3 yeast inh -7.6 and NALP1 inh 23.8.
`COc1ccc(O)c(CNn2c(-c3ccc(Br)cc3)nc3ccccc3c2=O)c1` gave tim10-1 inh 35.2, TIM10 inh 28.0, tim23-1 inh 30.7, NALP3 yeast inh 26.5 and NALP1 inh 16.5.
Screening Cc1cc(C)n(CCNC(=O)c2ccc3c(c2)OCO3)n1 returned tim10-1 inh -0.4, TIM10 inh -0.4, tim23-1 inh 1.7, NALP3 yeast inh 21.2 and NALP1 inh 10.3.
For Cc1cc(C(=O)Nc2ccc([N+](=O)[O-])cn2)cs1 the results were tim10-1 inh 16.3, TIM10 inh 7.6, tim23-1 inh 24.2, NALP3 yeast inh -2.3 and NALP1 inh 3.3.
For N#CC(C#N)=C(Nc1ccc(F)cc1)SCc1cccc(Br)c1 the results were NALP1 inh 55.8.
COc1ccccc1/C=C/C(=O)c1cc(Br)ccc1OC(=O)c1ccco1 was read as tim10-1 inh 50.3*, TIM10 inh 41.6*, tim23-1 inh 48.9, NALP3 yeast inh 3.7, tim10-1 conf 42.0* and TIM10 conf 0.7.
`Cc1cccn2cc(-c3ccc(S(=O)(=O)N4CCCCC4)cc3)nc12` gave tim10-1 inh 62.0*, TIM10 inh 48.0*, tim23-1 inh 44.6, NALP3 yeast inh -46.0, NALP1 inh 11.1, tim10-1 conf 69.8* and TIM10 conf 62.6*.
Cc1c(C(=O)Nc2ccc3c(c2)OCCO3)sc2ncnc(N3CCCCC3C)c12 (stereo not given) was read as tim10-1 inh 46.3*, TIM10 inh 5.0, tim23-1 inh 46.3, NALP3 yeast inh 3.8, NALP1 inh -4.6 and tim10-1 conf 19.6.
C[C@H]1CC[C@H]2C(=O)N3[C@H](c4ccccc4Br)[C@@H](C)CC[C@H]3C(=O)N2[C@@H]1c1ccccc1Br was read as tim10-1 inh 40.5*, TIM10 inh 44.4*, tim23-1 inh 47.0, NALP3 yeast inh 1.4, NALP1 inh 34.7, tim10-1 conf 32.7* and TIM10 conf 40.9*.
`N/C(=N\OC(=O)CC1CCCCC1)c1ccc(Cl)cc1` gave tim10-1 inh 42.2*, TIM10 inh 44.0*, tim23-1 inh 25.5, NALP3 yeast inh 26.4, NALP1 inh 31.5*, tim10-1 conf 56.8* and TIM10 conf 34.3*.
For COc1ccc(CNC(=O)C2CCC(=O)N(CCCN3CCCC3=O)C2)c(OC)c1 (stereo not given) the results were tim10-1 inh 23.7, TIM10 inh -0.4, tim23-1 inh 8.7, NALP3 yeast inh 2.7 and NALP1 inh 2.8.
Screening Cc1ccc2cccc(NC(=S)NC(=O)c3ccn(C)n3)c2n1 returned tim10-1 inh 41.4*, TIM10 inh 47.9*, tim23-1 inh 45.0, NALP3 yeast inh 28.8, NALP1 inh -2.5, tim10-1 conf 26.9 and TIM10 conf 44.8*.
COc1ccccc1CC(=O)O/N=C(\N)Cc1cccc2ccccc12 was read as tim10-1 inh 67.0*, TIM10 inh 55.6*, tim23-1 inh 8.1, NALP3 yeast inh 7.9, NALP1 inh 7.1, tim10-1 conf 52.7* and TIM10 conf 61.8*.
Cc1ccc(-c2ccc(=O)n(CCC(=O)N3CCN(c4cccc(C)c4)C(C)C3)n2)cc1 (stereo not given) was read as tim10-1 inh 17.9, TIM10 inh 19.6, tim23-1 inh 21.2, NALP3 yeast inh 15.3 and NALP1 inh 4.6.
